The panel holds about 83,000 compounds, 20% with a hit somewhere; the sample as a whole holds those more often.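 How to read the values: 0–100, growth inhibition (40 = 60% inhibited); 0, no net growth; -100 to 0, cell death (-40 = 40% of starting cells died; -100 = all dead).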 A number with no mark means an inactive call. Calls of active or inactive are those of the source. Rule for the calls: active = growth percent below 10; inactive = the rest.

The text below walks through data of PubChem BioAssay (NCI).

Among the test systems are RPMI-8226 leukemia; OVCAR-5 ovarian; OVCAR-4 ovarian; SK-OV-3 ovarian; IGROV1 ovarian; OVCAR-3 ovarian; HS 578T breast; NCI/ADR-RES ovarian; T-47D breast; BT-549 breast; MDA-MB-435 melanoma; SW-620 colon; MCF7 breast; HCT-116 colon; HCC-2998 colon; KM12 colon.
What all share (experiment): NCI-60 one-dose screen, 48 h (100 = growth as untreated, 0 = no growth, -100 = all killed)
Conditions in all cases: 10 µM unless noted

For the compound `C[C@@H]1C(=O)[C@@H]2C[C@@H](O)[C@@H](O)C[C@]2(C)[C@H]2CC[C@@]3(C)C(=C12)CC[C@@H]3[C@@](C)(O)[C@H](O)CCC(C)(C)O`, the growth was 105% with RPMI-8226 leukemia; 112% in the test with OVCAR-5 ovarian; 114% in the test with OVCAR-4 ovarian; 103% in the test on SK-OV-3 ovarian; 113% in the test with IGROV1 ovarian; 102% in the test with OVCAR-3 ovarian. Moreover, the growth with HS 578T breast is 99.3%; in the test on NCI/ADR-RES ovarian, 110%; with T-47D breast, 95.5%; with BT-549 breast, 102%; in the test with MDA-MB-435 melanoma, 108%; with SW-620 colon, 106%. Further, the growth with MCF7 breast was 104%; with HCT-116 colon, 103%; in the test on HCC-2998 colon it was 97.3%; with KM12 colon it was 114%.
In the case of `COc1ccc2oc(=O)cc(-c3c(C#N)c(N)n4nc(N)c(C#N)c4c3C#N)c2c1`, the growth in the test on RPMI-8226 leukemia is 110%; in the test on OVCAR-5 ovarian it was 96.8%; in the test on OVCAR-4 ovarian, 111%; in the test with SK-OV-3 ovarian it was 93.2%; in the test on IGROV1 ovarian it was 94.4%; with OVCAR-3 ovarian, 91.9%. Moreover, the growth in the test with HS 578T breast was 104%; in the test on NCI/ADR-RES ovarian, 104%; in the test on T-47D breast, 84.1%; with BT-549 breast, 89.3%; in the test on MDA-MB-435 melanoma, 113%; in the test with SW-620 colon, 98%. The growth in the test on MCF7 breast was 105%; in the test with HCT-116 colon it was 108%; in the test with HCC-2998 colon, 96.6%; in the test with KM12 colon, 99%.
As to `COc1ccc(-c2cc(-c3nnc(SCC(=O)Nc4ccc(C(C)=O)cc4)o3)c3ccccc3n2)cc1`, the growth in the test with RPMI-8226 leukemia was -19.8% (active); with OVCAR-5 ovarian, 71.4%; in the test with OVCAR-4 ovarian, -49.6% (active); in the test on SK-OV-3 ovarian it was 17.8%; in the test with IGROV1 ovarian, 9.74% (active); with OVCAR-3 ovarian, -20.6% (active). Moreover, the growth in the test on HS 578T breast was -8.38% (active); in the test on NCI/ADR-RES ovarian, 6.03% (active); in the test with T-47D breast, 0.593% (active); with BT-549 breast, 14.8%; in the test with MDA-MB-435 melanoma, 11.5%; in the test on SW-620 colon, 5.51% (active). Moreover, the growth is -15.7% (active) with MCF7 breast, -26.9% (active) in the test with HCT-116 colon, 96.5% with HCC-2998 colon and 39.2% in the test with KM12 colon.
For the compound `O=S(=O)(O)c1ccc(N=NSc2ccc3ccccc3c2)cc1`, the growth in the test with RPMI-8226 leukemia was 91.7%; in the test with OVCAR-5 ovarian it was 106%; in the test on OVCAR-4 ovarian, 101%; with SK-OV-3 ovarian, 112%; in the test with IGROV1 ovarian, 93.2%; in the test with OVCAR-3 ovarian, 98.6%. The growth was 98.7% in the test on HS 578T breast; 96.4% in the test on NCI/ADR-RES ovarian; 82.2% in the test with T-47D breast; 94% in the test with BT-549 breast; 99.9% with MDA-MB-435 melanoma; 96.5% in the test with SW-620 colon. Besides, the growth in the test with MCF7 breast was 98.9%; with HCT-116 colon, 85.8%; in the test on HCC-2998 colon it was 97.2%; in the test on KM12 colon, 98.6%.
`CCC1=C[C@H]2CN(CCc3c([nH]c4ccccc34)[C@@](C(=O)OC)(c3cc4c(cc3OC)N(C)[C@H]3[C@@](O)(C(=O)OC)[C@H](OC(C)=O)[C@]5(CC)[C@@H]6C[C@@H]6CN6CC[C@]43[C@@H]65)C2)C1`: the growth in the test on RPMI-8226 leukemia was -25.3% (active); with OVCAR-5 ovarian, 42%; in the test on OVCAR-4 ovarian it was 37.6%; in the test with SK-OV-3 ovarian, 17.9%; in the test with IGROV1 ovarian, 21.6%; with OVCAR-3 ovarian, 0.761% (active). Moreover, the growth was 10.8% in the test on HS 578T breast; 28% in the test on NCI/ADR-RES ovarian; 70% in the test with T-47D breast; 16.1% with BT-549 breast; -32.6% (active) in the test on MDA-MB-435 melanoma; 29.2% with SW-620 colon. Also, the growth in the test with MCF7 breast was 7.76% (active); in the test on HCT-116 colon, 4.74% (active); in the test with HCC-2998 colon it was 22.2%; with KM12 colon, 16.2%.
Regarding `C#C[C@@]1(O)[C@@H](CO)O[C@@H](n2cc(Cl)c3c(N)ccnc32)[C@@H]1O`, the growth in the test on RPMI-8226 leukemia was 39.9%; in the test with OVCAR-5 ovarian, 111%; in the test on OVCAR-4 ovarian, 79.9%; with SK-OV-3 ovarian it was 95.4%; with OVCAR-3 ovarian, 47.6%; with HS 578T breast it was 102%. Also, the growth with NCI/ADR-RES ovarian is 28.5%; in the test on T-47D breast it was 93.8%; in the test on BT-549 breast it was 89.9%; with MDA-MB-435 melanoma, 75.6%; with SW-620 colon, 54.8%; in the test with MCF7 breast it was 36.7%. Also, the growth was 4.67% (active) in the test on HCT-116 colon, 85.4% in the test with HCC-2998 colon and 69.9% in the test on KM12 colon.
Take `CCCn1c2cc(OCc3cn(-c4ccc(Br)cc4)nn3)ccc2c2ccnc(C)c21`: the growth was 33% in the test on RPMI-8226 leukemia; 68.3% in the test on OVCAR-5 ovarian; -44% (active) in the test on OVCAR-4 ovarian; 85.7% with SK-OV-3 ovarian; 49.1% with IGROV1 ovarian; 60.5% with OVCAR-3 ovarian. In addition, the growth with HS 578T breast was 66.9%; in the test with NCI/ADR-RES ovarian, 63.1%; with T-47D breast, 66.6%; with BT-549 breast it was 90.2%; with MDA-MB-435 melanoma, 85.4%; with SW-620 colon, 47.4%. For the same compound, the growth with MCF7 breast was 62.4%; in the test with HCT-116 colon, 54.7%; in the test with HCC-2998 colon it was 83.4%; with KM12 colon, 67.6%.
For `CC1(C)[C@@H](O)CC[C@]2(C)[C@H]3CC[C@@H]4[C@H]5[C@H](c6cn(-c7ccccc7)nn6)CC[C@]5(CO)CC[C@@]4(C)[C@]3(C)CC[C@@H]12`, the growth in the test with RPMI-8226 leukemia was 73.2%; with OVCAR-5 ovarian it was 118%; with OVCAR-4 ovarian it was 98.3%; in the test with SK-OV-3 ovarian, 103%; in the test on IGROV1 ovarian it was 119%; with OVCAR-3 ovarian it was 88.2%. Besides, the growth with HS 578T breast was 94.6%; with NCI/ADR-RES ovarian it was 80.9%; with T-47D breast, 63.9%; in the test on BT-549 breast it was 80%; with MDA-MB-435 melanoma it was 93.9%; in the test on SW-620 colon, 94.3%. Also, the growth is 52.8% in the test with MCF7 breast, 94.4% in the test on HCT-116 colon, 110% with HCC-2998 colon and 88% in the test on KM12 colon.
On to `C[C@H]1[C@H](C)CC[C@]2(C(=O)OCCOCCOCC[P+](c3ccccc3)(c3ccccc3)c3ccccc3)CC[C@]3(C)C(=CC[C@@H]4[C@@]5(C)CC[C@H](OC(=O)C(Cl)Cl)C(C)(C)[C@@H]5CC[C@]43C)[C@H]12`, for which the growth in the test with RPMI-8226 leukemia is 0.348% (active); with OVCAR-5 ovarian, 37.3%; in the test with OVCAR-4 ovarian it was 6.72% (active); in the test on SK-OV-3 ovarian, -0.459% (active); with IGROV1 ovarian it was 15.1%; in the test on OVCAR-3 ovarian, 16.1%. The growth was 38.4% with HS 578T breast; 69% in the test on NCI/ADR-RES ovarian; 21.8% with T-47D breast; -66.3% (active) with BT-549 breast; -24.1% (active) with MDA-MB-435 melanoma; 12.5% with SW-620 colon. In addition, the growth was 2.81% (active) with MCF7 breast, -36.3% (active) in the test on HCT-116 colon, 19.1% in the test with HCC-2998 colon and 7.09% (active) with KM12 colon.
